Screening data (PubChem BioAssay)
MPTP block: permeability transition pore inhibition; isolated mouse mitochondria, Ca2+ swelling absorbance, 30 min; inhibition, % at 10 µM; 1.4% of 360,000 active; AID 602449;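 active = inhibition of 50% or more, scaled per plate between neutral and stimulator controls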;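 also: 0% = DMSO wells given calcium and 100% = 1 mM EGTA wells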
Mdm2 MdmX PPI: inhibitors of human Mdm2/MdmX interaction; AID 485346; inhibition, % at 8 µM; O15151+Q00987; SaOS-2 split-luciferase Mdm2/MdmX complementation, luminescence; 3% of 330,000 active;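 active = inhibition of at least 50% at 8 µM in the primary screen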
Target sequence (O15151 whole entry, looked up): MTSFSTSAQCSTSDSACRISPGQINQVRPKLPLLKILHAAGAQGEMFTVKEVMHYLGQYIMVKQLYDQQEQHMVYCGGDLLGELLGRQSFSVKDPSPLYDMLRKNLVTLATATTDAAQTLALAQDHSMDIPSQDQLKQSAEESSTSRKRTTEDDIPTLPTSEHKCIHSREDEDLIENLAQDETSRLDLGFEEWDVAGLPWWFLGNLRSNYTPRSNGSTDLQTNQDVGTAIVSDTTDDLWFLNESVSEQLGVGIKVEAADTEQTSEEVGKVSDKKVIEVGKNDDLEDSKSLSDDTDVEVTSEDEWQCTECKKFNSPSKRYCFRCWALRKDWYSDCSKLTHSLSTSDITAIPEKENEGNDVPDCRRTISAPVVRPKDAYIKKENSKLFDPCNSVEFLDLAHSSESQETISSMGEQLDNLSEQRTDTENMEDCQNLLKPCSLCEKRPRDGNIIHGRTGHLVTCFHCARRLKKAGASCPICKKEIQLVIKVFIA
Target sequence (Q00987 whole entry, looked up): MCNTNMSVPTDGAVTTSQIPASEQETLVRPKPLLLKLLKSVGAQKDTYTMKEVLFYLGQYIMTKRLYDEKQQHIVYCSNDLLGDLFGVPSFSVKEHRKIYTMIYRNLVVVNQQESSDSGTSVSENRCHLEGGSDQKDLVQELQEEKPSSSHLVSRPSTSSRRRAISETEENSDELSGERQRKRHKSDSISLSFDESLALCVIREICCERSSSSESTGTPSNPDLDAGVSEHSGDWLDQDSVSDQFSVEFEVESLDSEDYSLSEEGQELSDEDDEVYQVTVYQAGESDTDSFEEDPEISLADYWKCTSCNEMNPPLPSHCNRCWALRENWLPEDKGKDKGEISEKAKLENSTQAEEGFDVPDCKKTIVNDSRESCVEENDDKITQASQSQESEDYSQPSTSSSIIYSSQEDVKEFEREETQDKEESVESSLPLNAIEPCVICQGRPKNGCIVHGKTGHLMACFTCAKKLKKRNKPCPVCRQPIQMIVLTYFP
CSC inhib: blocks cancer stem cells. inhibition, % at 7.5 µM. 1.1% of 300,000 active. cancer stem cell-like cells viability, luminescence; in the data active = inhibition above about 75%; inconclusive = no clear call, values can overlap the other calls; tested in HMLE shEcad cells
SKKanGAS inh: inhibitors of SKKanGAS S. pyogenes growth in kanamycin (SK-promoter or general growth effect); BacTiter-Glo, 6 h; inhibition, % at 7.5 µM; 1.3% of 300,000 active;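 active = mean replicate score, as percent of positive control median, at least 50; inconclusive = mean below 50 but one replicate at or above 50; inactive = mean and every replicate below 50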;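 also: strain carries kanamycin resistance gene driven by streptokinase promoter and grows in 40 µg/ml kanamycin; loss of luminescence reflects streptokinase promoter inhibition or plain growth inhibition; 0% = median of DMSO wells and 100% = positive control at its reference dose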
Calb FLC: affects C. albicans growth with fluconazole; C. albicans CaCi-2 (fluconazole-resistant clinical isolate) + fluconazole, Alamar Blue growth, 48 h; growth inhibition, % (test concentration not listed); 0.57% of 300,000 active; AID 1979;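 active = growth inhibition above about 58% in most replicates, limit read from the data, passing the limit was not always enough; inconclusive = exactly half the replicates above a set limit; inactive = most replicates below a set limit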;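 also: all wells also contain fluconazole at 8 µg/ml as a sub-toxic cotreatment; 0% = median of DMSO wells and 100% = median of geldanamycin control wells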
Beta apoptosis: blocks beta cell apoptosis. protection from apoptosis, % (test concentration not listed). 0.8% of 300,000 active. INS-1E cytokine-induced death, ATP luminescence, 48 h; percent of positive-control rescue, neutral wells zero;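 active = Every replicate reaches about 75%, or at least half do and their mean reaches it too, limit read from the data; inconclusive = At least half of replicates reach the limit but their mean does not; inactive = Under half of replicates reach the limit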;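 also: 0% = cytokine-treated negative control wells and 100% = positive control rescue; higher means more ATP so stronger rescue from cytokine killing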
Mdm2 MdmX conf: human Mdm2/MdmX binding inhibition, confirmed | shares compounds with Mdm2 MdmX PPI | luminescent assay | inhibition, % at 8 µM | 55% of 10,000 active | AID 489028; in the data active = inhibition above about 40%
FLuc counter: full-length luciferase inhibition in Mdm2/MdmX counter-screen | 77% of 6,200 active | shares compounds with Mdm2 MdmX PPI | SaOS-2 full-length luciferase counterscreen, luminescence | inhibition, % at 8 µM;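 active = mean inhibition at 8 µM reaching about 37%, which flags the compound as non-specific, limit read from the data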;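 also: p53-null SaOS-2 cells with luciferase driven by a doxycycline-inducible promoter; compound on cells about two nights before reading with doxycycline added after day one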
* marks the source's active call; other numbers are inactive results; ? = inconclusive; . = not tested or not shown. Only some compounds are listed: those with a hit (about 5.4% of all), similar ones and a draw of the others.

SMILES	MPTP block	Mdm2 MdmX PPI	CSC inhib	SKKanGAS inh	Calb FLC	Beta apoptosis	Mdm2 MdmX conf	others
CCN(CC)S(=O)(=O)c1ccc(OC)c(NC(=O)c2cc3c(=O)n4ccccc4nc3s2)c1	-0.1	55.4*	-3.5	-12.8	4.7	5.6	7.2
Cc1ccc([N+](=O)[O-])cc1NC(=O)Cc1cccs1	3.3	-2.2	-11.9	-0.3	-12.4	-6.0	.
Cn1ncc(C#N)c1NC(=O)C1CC(c2ccccc2Cl)=NO1 (stereo unspecified)	.	5.3	-10.1	-13.9	4.4	-3.4	.
COc1cccc(CNc2cccc3cccnc23)c1O	1.0	4.4	11.7	-1.8	-19.1	14.1	.
Cc1cc(NC(=O)CSc2nc3cc(Cl)ccc3s2)no1	-3.7	8.8	-7.3	-2.2	-3.5	-4.2	.
Cc1ccccc1-n1c(SCC(=O)Nc2ccccc2Cl)nc2n[nH]c(C)c2c1=N	0.5	65.8*	15.5	10.5	21.7	0.9	11.9
COc1ccc(CCNC2=C(Cl)C(=O)N(CCc3ccccc3)C2=O)cc1OC	0.3	12.0	-0.8	7.5	0.8	4.5	.
C=CCn1c(O)c(C2=c3ccccc3=NC2=O)s/c1=N/c1nccs1	6.5	79.4*	-5.7	-38.3	3.4	2.7	22.8
C[C@H]1CCC[C@]2(C)C[C@H]3OC(=O)C(CN4CCCCCC4)[C@H]3C=C12 (stereo partly specified)	-1.1	72.9*	16.0	-1.5	3.2	-63.5	48.5*	FLuc counter=14.1
CN(C)Cc1c(C(=O)N/N=C/c2cccc(OCc3ccc(F)cc3)c2)nnn1-c1nonc1N	2.3	11.4	-7.2	0.7	4.1	-7.3	.
Cc1noc(C)c1COC(=O)CCN1c2ccccc2Sc2ccccc21	-0.2	5.4	2.8	7.1	20.7	-4.1	.
COc1cc2cc(Oc3ccc4ccc(=O)oc4c3)c(=O)oc2cc1OC(C)=O	0.5	-15.9	6.5	46.0	9.2	-3.7	.
Cc1[nH]nc2nc(SCC(=O)NCCC3=CCCCC3)n(-c3ccc(Br)cc3)c(=N)c12	-0.1	91.2*	56.5	6.0	1.8	92.6*	47.4*	FLuc counter=31.1
COc1cccc(CSc2nc3ccccc3cc2C=O)c1	1.9	68.1*	-15.2	13.2	-2.0	10.1	64.3*	FLuc counter=60.8*
COC(=O)[C@@]1(Cc2ccccc2)[C@H]2C(=O)N(Cc3ccccc3)C(=O)[C@H]2[C@H]2CN=C(SCc3ccc(C#N)cc3)N21	0.2	90.9*	.	.	.	.	94.7*	FLuc counter=28.4
CCOC(=O)c1c(NC(=S)NCCc2ccccc2)sc2c1CC(C(C)C)OC2 (stereo unspecified)	37.4	51.2*	45.7	101.3*	10.0	.	3.1
Cc1ccc(F)cc1NC(=O)N1CCN(c2ccnc3cc(Cl)ccc23)CC1	33.1	32.4	0.5	2.1	-2.3	1.9	.
O=C(CSc1nc2ccccc2[nH]1)NC1CCCc2ccccc21 (stereo unspecified)	0.4	44.0	2.9	4.2	11.2	.	.
O=C(Nc1nc2ccc([N+](=O)[O-])cc2s1)c1c(F)cccc1F	-0.2	-13.6	11.1	-5.2	21.7	24.4	.
C=C1C(=O)O[C@@H]2[C@H]3O[C@]3(C)CC/C=C(\C)CC[C@@H]12	-1.3	67.6*	-8.5	.	.	-10.9	53.7*	FLuc counter=62.2*
Cc1ccc(C(=O)Nc2cccc(C(F)(F)F)c2)cc1NC(=O)c1c[nH]c2cc(C(F)(F)F)ccc2c1=O	9.6	27.1	-4.2	.	.	-10.3	.
COc1ccc(C(=O)c2ccc(Br)cc2)c2ccccc12	3.1	52.2*	70.8	-0.1	-1.6	1.6	52.7*	FLuc counter=79.9*
Cc1ccc2cc(CCNS(=O)(=O)c3ccc(Br)cc3)c(=O)[nH]c2c1C	0.0	16.8	.	-6.8	4.2	5.9	.
Cn1c(=O)c2cc(NC(=O)NCCc3ccccc3)ccc2n1Cc1cccc(C(F)(F)F)c1	6.3	.	.	.	.	.	.
Oc1cc(-c2cccnc2)cc2cccnc12	-1.6	76.3*	45.7	.	.	11.2	49.6*	FLuc counter=14.2
CC(=O)Nc1ccc(Cl)cc1C(=O)c1ccc[nH]1	-0.8	.	.	.	.	.	.
